From the supplement of paper PMC10849652
About 7,900 targets were measured; listed, in parts, are those with a hit and a random draw of the rest. About 0.6% of all pairs of compound and target were hits. Values without a mark were called inactive.

How the values were obtained:
Test in all cases: log2 fold change, soluble protein after heating vs DMSO (PISA); higher = thermal stabilisation; K562 cells, 10 uM, 30 min; active = over 0.2 and 3.5 SD of the protein, either way, in both replicates (recomputed)
saracatinib = compound: CN1CCN(CCOc2cc(OC3CCOCC3)c3c(Nc4c(Cl)ccc5c4OCO5)ncnc3c2)CC1 [saracatinib]
Procedure, shortened: (§1)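 K562 cells at 2×10^6 cells/mL were given 10 μM compound for 30 min. Aliquots then went through 3 min of heating across 48°C-58°C, were pooled, and were extracted in PBS with 0.5% NP-40 at 4°C, and the supernatant after 21,000xg for 90 min was quantified by TMTpro 16plex LC-MS/MS with channel sums equalised. Thermal stability relative to control samples, from duplicates, is given as log2 fold change.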

sotrastaurin = compound: CN1CCN(c2nc(C3=C(c4c[nH]c5ccccc45)C(=O)NC3=O)c3ccccc3n2)CC1 [sotrastaurin]
Procedure, shortened: as §1

alvocidib = compound: CN1CC[C@H](c2c(O)cc(O)c3c(=O)cc(-c4ccccc4Cl)oc23)[C@H](O)C1 [alvocidib]
Procedure, shortened: as §1

Tubastatin A = compound: CN1CCc2c(c3ccccc3n2Cc2ccc(C(=O)NO)cc2)C1 [Tubastatin A]
Procedure, shortened: as §1

[1] = compound: CNC(=O)C1=CC=CC=C1NC2=NC(=NC=C2Cl)NC3=C(C=C(C=C3)N4CCOCC4)OC
Procedure, shortened: as §1

defactinib = compound: CNC(=O)c1ccc(Nc2ncc(C(F)(F)F)c(NCc3nccnc3N(C)S(C)(=O)=O)n2)cc1 [defactinib]
Procedure, shortened: as §1

rucaparib = compound: CNCc1ccc(-c2[nH]c3cc(F)cc4c3c2CCNC4=O)cc1 [rucaparib]
Procedure, shortened: as §1

[2] = compound: CNc1nc(-c2ccc3c(N)n[nH]c3c2)cc(N2C[C@@H](C(=O)NC3CCCCC3)CC[C@H]2C)n1
Procedure, shortened: as §1

encorafenib = compound: COC(=O)N[C@@H](C)CNc1nccc(-c2cn(C(C)C)nc2-c2cc(Cl)cc(NS(C)(=O)=O)c2F)n1 [encorafenib]
Procedure, shortened: as §1

[3] = compound: COC(=O)[C@H](CCSC)NC(=O)C1=C(C=C(C=C1)NC[C@H](CS)N)C2=CC=CC=C2
Procedure, shortened: as §1

Sequence of UniProt O00628 (O00628 whole entry, looked up): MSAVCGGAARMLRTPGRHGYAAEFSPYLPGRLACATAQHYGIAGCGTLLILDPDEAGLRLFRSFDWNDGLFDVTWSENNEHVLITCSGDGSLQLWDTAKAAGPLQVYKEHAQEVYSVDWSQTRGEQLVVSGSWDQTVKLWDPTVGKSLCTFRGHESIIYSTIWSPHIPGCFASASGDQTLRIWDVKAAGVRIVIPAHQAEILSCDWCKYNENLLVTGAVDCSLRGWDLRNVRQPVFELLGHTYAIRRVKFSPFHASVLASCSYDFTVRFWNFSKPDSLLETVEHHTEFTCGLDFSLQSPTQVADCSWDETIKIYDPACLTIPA
Sequence of UniProt Q96PU8 (Q96PU8 whole entry, looked up): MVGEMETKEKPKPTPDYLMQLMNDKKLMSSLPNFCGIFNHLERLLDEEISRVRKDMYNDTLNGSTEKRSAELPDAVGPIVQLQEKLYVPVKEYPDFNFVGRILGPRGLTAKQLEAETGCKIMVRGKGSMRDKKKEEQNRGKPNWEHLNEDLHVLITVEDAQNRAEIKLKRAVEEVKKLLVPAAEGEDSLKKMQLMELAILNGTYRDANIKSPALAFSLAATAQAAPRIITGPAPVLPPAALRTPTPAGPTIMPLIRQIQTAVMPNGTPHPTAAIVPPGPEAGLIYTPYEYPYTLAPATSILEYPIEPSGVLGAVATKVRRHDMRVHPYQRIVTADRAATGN
Sequence of UniProt P31323 (P31323 whole entry, looked up): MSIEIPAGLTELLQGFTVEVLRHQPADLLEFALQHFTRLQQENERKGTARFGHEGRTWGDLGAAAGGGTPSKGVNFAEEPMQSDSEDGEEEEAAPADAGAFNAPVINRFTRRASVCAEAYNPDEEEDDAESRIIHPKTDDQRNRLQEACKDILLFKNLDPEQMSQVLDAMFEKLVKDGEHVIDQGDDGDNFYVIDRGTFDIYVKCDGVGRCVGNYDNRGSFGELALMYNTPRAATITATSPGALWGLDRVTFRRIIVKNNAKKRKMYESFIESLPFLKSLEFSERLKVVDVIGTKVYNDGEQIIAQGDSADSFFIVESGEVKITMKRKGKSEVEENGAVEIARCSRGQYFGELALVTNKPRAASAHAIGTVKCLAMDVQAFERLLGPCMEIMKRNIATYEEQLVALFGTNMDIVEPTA
Sequence of UniProt P09874 (P09874 whole entry, looked up): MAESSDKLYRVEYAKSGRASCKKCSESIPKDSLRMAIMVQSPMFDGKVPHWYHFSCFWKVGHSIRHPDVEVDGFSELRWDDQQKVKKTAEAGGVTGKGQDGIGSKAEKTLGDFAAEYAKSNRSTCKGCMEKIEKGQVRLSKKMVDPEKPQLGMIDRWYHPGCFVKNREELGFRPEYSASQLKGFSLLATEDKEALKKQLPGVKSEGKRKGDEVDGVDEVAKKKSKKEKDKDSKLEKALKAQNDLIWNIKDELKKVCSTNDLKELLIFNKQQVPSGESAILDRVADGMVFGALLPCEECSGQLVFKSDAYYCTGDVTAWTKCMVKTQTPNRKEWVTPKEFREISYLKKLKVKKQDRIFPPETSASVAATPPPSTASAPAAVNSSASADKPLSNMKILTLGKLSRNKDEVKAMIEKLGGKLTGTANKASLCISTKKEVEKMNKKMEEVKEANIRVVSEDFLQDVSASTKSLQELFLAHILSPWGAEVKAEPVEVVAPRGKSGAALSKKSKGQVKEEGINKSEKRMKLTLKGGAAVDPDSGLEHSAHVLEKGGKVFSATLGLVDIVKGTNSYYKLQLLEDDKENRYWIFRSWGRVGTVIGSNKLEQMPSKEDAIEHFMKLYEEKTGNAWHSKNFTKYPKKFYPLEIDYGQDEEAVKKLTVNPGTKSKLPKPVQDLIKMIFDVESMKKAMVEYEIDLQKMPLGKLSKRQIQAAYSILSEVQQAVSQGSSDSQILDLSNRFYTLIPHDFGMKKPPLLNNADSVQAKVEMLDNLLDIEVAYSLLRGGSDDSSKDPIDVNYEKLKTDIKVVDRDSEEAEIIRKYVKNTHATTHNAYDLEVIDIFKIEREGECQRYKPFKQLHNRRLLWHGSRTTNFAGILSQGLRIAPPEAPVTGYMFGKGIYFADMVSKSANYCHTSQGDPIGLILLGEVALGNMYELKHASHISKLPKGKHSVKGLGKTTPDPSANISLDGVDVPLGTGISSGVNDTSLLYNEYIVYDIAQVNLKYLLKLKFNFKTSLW
Sequence of UniProt Q96HA1 (Q96HA1 whole entry, looked up): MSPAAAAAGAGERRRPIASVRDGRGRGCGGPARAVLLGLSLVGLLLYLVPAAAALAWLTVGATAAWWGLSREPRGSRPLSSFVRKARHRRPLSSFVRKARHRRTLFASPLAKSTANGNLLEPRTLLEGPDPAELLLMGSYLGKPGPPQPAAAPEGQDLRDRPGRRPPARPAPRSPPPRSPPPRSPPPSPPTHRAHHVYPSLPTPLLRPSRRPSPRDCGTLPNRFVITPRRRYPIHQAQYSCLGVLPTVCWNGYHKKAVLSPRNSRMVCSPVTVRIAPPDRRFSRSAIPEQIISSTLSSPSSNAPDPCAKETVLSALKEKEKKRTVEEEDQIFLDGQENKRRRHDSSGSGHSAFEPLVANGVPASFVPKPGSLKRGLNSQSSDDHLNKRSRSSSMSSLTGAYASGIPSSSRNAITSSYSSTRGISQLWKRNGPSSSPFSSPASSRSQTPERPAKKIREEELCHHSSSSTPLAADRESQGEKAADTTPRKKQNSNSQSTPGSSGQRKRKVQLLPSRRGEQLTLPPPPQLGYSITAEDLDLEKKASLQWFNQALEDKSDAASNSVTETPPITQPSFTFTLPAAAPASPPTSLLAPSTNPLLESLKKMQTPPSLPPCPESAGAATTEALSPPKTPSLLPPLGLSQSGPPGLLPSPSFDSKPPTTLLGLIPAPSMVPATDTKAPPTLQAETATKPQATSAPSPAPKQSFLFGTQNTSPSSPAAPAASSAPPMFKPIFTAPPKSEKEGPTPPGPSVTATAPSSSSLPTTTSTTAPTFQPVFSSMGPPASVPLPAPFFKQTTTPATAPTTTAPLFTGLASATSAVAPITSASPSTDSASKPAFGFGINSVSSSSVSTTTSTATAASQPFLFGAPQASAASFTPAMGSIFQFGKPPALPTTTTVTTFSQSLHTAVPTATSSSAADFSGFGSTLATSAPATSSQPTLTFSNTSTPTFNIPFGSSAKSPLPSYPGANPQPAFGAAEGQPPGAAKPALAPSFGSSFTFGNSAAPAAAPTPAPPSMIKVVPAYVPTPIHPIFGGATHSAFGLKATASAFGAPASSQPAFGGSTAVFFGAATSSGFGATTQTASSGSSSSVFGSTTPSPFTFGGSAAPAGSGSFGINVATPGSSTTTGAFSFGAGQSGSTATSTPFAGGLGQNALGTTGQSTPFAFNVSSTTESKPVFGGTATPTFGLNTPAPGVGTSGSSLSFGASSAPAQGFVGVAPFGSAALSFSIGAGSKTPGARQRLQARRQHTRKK
Sequence of UniProt O15162 (O15162 whole entry, looked up): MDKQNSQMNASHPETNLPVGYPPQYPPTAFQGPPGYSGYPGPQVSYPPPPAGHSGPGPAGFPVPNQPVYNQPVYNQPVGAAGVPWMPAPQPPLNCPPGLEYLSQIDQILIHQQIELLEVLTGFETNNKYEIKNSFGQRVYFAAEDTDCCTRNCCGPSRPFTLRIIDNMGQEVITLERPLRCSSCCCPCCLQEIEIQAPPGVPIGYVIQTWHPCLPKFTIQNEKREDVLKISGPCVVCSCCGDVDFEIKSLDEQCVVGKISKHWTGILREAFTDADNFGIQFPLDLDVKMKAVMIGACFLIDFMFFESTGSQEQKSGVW
Sequence of UniProt Q8WUK0 (Q8WUK0 whole entry, looked up): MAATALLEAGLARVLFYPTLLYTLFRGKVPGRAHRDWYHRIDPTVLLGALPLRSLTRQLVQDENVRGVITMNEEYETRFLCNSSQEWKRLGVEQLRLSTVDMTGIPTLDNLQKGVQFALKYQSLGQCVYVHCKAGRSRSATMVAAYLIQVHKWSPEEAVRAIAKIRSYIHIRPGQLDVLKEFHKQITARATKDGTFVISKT
Sequence of UniProt P62333 (P62333 whole entry, looked up): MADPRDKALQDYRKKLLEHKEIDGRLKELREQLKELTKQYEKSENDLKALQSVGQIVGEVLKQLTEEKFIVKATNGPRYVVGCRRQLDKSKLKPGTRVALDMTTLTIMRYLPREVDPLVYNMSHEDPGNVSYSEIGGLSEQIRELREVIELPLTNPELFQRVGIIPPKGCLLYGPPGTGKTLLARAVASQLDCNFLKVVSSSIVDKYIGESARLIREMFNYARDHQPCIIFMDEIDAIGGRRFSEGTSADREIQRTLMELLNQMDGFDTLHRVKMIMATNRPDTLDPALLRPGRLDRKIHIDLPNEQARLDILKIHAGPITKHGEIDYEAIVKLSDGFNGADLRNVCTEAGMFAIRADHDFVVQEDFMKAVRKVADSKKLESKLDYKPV
Sequence of UniProt Q53EL6 (Q53EL6 whole entry, looked up): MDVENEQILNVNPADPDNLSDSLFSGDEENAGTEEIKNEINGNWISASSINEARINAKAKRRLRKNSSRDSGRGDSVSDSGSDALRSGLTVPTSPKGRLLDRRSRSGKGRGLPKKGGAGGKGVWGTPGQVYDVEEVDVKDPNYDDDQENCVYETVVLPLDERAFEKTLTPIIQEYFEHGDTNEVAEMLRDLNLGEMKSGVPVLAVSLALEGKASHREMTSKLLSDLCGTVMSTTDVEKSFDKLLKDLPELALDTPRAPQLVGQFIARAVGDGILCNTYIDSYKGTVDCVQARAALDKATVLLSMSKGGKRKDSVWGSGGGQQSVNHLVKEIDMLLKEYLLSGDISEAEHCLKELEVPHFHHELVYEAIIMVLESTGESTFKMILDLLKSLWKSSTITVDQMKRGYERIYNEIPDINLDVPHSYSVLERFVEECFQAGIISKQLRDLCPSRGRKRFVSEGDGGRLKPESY
Sequence of UniProt O43741 (O43741 whole entry, looked up): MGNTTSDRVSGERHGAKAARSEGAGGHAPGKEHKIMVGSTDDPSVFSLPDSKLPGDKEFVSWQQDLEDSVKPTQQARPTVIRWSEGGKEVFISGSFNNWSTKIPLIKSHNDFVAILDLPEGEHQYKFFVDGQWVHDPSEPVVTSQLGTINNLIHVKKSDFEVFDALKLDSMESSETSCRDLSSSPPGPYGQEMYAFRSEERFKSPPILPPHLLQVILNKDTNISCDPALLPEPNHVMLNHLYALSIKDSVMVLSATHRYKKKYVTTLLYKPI

Target	log2 fold change (saracatinib)	log2 fold change (sotrastaurin)	log2 fold change (alvocidib)	log2 fold change (Tubastatin A)	log2 fold change [1]	log2 fold change (defactinib)	log2 fold change (rucaparib)	log2 fold change [2]	log2 fold change (encorafenib)	log2 fold change [3]
PDCD4 (UniProt Q53EL6)	-0.008	0.138	-0.113	0	0.177	-0.243	-0.113	0.114	0.073	-0.097
POLA1 (UniProt P09884)	0.006	-0.096	-0.163	0.025	0.079	-0.156	-0.126	-0.016	-0.005	-0.035
PRKCD (UniProt Q05655)	-0.026	-0.256 (active)	-0.1	-0.007	0.002	-0.002	-0.031	-0.033	-0.029	-0.024
PRKCG (UniProt P05129)	0.011	-0.373	-0.076	-0.025	0.088	-0.015	-0.021	-0.164	0.19	-0.02
PIGG (UniProt Q5H8A4)	-0.02	-0.015	-0.011	-0.037	0.013	0.175	-0.013	0.27 (active)	0.07	-0.057
PRKAB2 (UniProt O43741)	-0.064	-0.077	-0.094	0.039	-0.159	-0.084	-0.371	-0.022	0.118	-0.036
PEX7 (UniProt O00628)	0.045	0.06	-0.023	0.061	0.005	-0.005	-0.047	0.03	-0.023	-0.039
POLR2A (UniProt P24928)	-0.012	0.034	0.329 (active)	-0.012	-0.035	0.241	0.126	0.025	0.027	-0.07
PPP2R5C isoform 4 (UniProt Q13362)	-0.04	0.009	-0.063	0.012	-0.068	-0.083	-0.003	-0.032	0.06	-0.025
PDLIM7 (UniProt Q9NR12)	0.002	0.016	-0.032	-0.022	-0.014	-0.083	0.002	-0.013	0.021	-0.021
PTPA (UniProt A6PVN8)	0.21	0.003	0.034	0.131	-0.133	-0.045	0.072	-0.008	0.077	0.039
PTPMT1 (UniProt Q8WUK0)	-0.037	-0.059	-0.008	-0.063	0.027	-0.07	-0.118	-0.019	0.044	0.045
PRG4 (UniProt Q92954)	0.008	0.136	0.007	0.004	0.14	0.055	-0.072	0.031	0.001	-0.109
PRMT7 (UniProt Q9NVM4)	-0.02	-0.124	-0.219	0.088	0.004	-0.086	0.008	0.031	0.112	-0.04
PRKAR2B (UniProt P31323)	-0.024	-0.486 (active)	-0.053	0.02	-0.168	-0.191	0.086	0.014	0.069	-0.004
PRKACB isoform 2 (UniProt P22694)	-0.013	-0.119	-0.014	-0.035	-0.101	0.004	0.002	0.018	0.011	0.022
PARP1 (UniProt P09874)	-0.025	-0.104	-0.004	0.037	0.094	-0.089	1.05 (active)	0.038	0.079	-0.04
PSMA3 (UniProt P25788)	0.012	0.038	-0.043	-0.006	0.014	0.048	-0.001	0.02	0.034	0
PDSS2 (UniProt Q86YH6)	0.159	0.218	-0.053	-0.013	-0.019	-0.076	0.07	-0.025	-0.154	-0.042
PYGL (UniProt P06737)	0.063	-0.006	0.097	-0.007	-0.185	-0.039	-0.028	-0.065	0.037	0.008
PSMC6 (UniProt P62333)	-0.01	0.015	0.09	-0.025	-0.003	0.079	0.04	0.009	0.035	0.026
QKI (UniProt Q96PU8)	-0.004	-0.001	-0.106	0.062	-0.044	-0.23 (active)	-0.006	-0.036	-0.036	0.004
PTPN23 (UniProt Q9H3S7)	-0.007	-0.13	-0.061	0.112	0.055	-0.169	0.074	-0.055	0.043	-0.023
PTPA (UniProt Q15257)	0.009	0.068	-0.06	-0.029	-0.036	-0.033	-0.045	-0.012	0.012	0.003
POLR2B (UniProt P30876)	-0.071	-0.032	0.254 (active)	-0.01	-0.016	0.173	0.174	-0.012	0.056	-0.044
PLSCR1 (UniProt O15162)	0.052	0.024	0.003	0.025	-0.058	0.006	-0.015	0.082	-0.006	0.006
PPP2R5A (UniProt Q15172)	-0.03	-0.043	-0.089	0.042	0.01	-0.037	0.053	0.032	0.063	-0.03
PCLAF (UniProt Q15004)	0.057	0.057	0.138	0.08	-0.094	0.076	-0.094	-0.161	-0.046	0.093
POM121 (UniProt Q96HA1)	-0.043	-0.024	0.023	0.083	0.126	0.045	0.069	0	0.075	-0.002
POLD1 (UniProt P28340)	0.018	-0.052	-0.121	0.055	-0.01	-0.115	-0.004	-0.004	0.131	-0.029
